Laboratory results published in PubChem BioAssay AID2314 (National Center for Advancing Translational Sciences (NCATS), 2010).
Among all 300,000 compounds or so, about 37,000 (12%) were called active. The sample as a whole holds a higher share of actives than the screen did. A number with no mark means an inactive call. No stated cut-off is given here; in the data, active means max response mostly above about 13% (no sharp cut-off); inactive means mostly below about 14%.

Test: Cycloheximide Counterscreen for Small Molecule Inhibitors of Shiga Toxin; further: read at 38.3 µM for the half of the compounds with a filed dose; 0% is about no effect
Conditions: cell reporter, cycloheximide protein synthesis inhibition counterscreen; hits give high values

| Compound | max response |
| --- | --- |
| C/C(=N/Nc1ccc(Cl)cc1)c1cnnc(-c2ccccc2)n1 | -2.47% |
| Cc1nn(-c2ccccc2)c(-n2cccc2)c1C(=O)O | -4.68% |
| Cc1cccc(NC(=O)CN2CCCN(S(=O)(=O)c3ccc(Br)s3)CC2)c1 | 19.9% |
| COc1ccccc1C(=O)Nc1ccc(NC(=O)c2ccco2)c(C)c1 | 10.8% |
| O=C(C1CCCO1)N(Cc1ccccc1)c1ccccc1 (centres undefined) | -0.517% |
| CCC(C)NC(=O)c1cc(Cl)ccc1OC (centres undefined) | 5.03% |
| COc1ccccc1OCCn1c(SCC(N)=O)nc2ccccc21 | -1.3% |
| CCSCc1nc(N)nc(NCCc2ccccc2)n1 | 12.6% |
| Cc1cc2oc(C(=O)Nc3c(C)n(C)n(-c4ccccc4)c3=O)c(C)c2cc1Cl | -5.74% |
| O=c1oc(-c2ccccc2NS(=O)(=O)c2ccc(Cl)cc2)nc2ccccc12 | -0.333% |
| O=C(C1=C[C@H](c2ccc(C(F)(F)F)cc2)C[C@H](OCc2ccc(CO)cc2)O1)N1CCN(Cc2ccccc2)CC1 | -1.19% |
| CCc1ccc(NC(=O)C(=O)N/N=C(\C)CC(=O)NCCOC)cc1 | 20.1% |
| O=C(CCc1ccccc1)NCCc1cccs1 | 36.1% (active) |
| COc1cccc(Nc2nc(N)c([N+](=O)[O-])c(NCc3ccco3)n2)c1 | 19.4% (active) |
| CCOC(=O)C1(Cc2ccc(Cl)cc2)CCN(C(=O)C2=NNC(=O)CC2)CC1 | 10.1% (active) |
| Cc1ccc2c(CSc3nncs3)cc(=O)oc2c1 | 26.8% (active) |
| Cc1ccc(CN(C)Cc2cc(=O)oc3cc(C)c(Cl)cc23)cc1 | 8.9% |
| CCn1c(SCC(=O)Nc2ccc3c(c2)OCCO3)nnc1C(C)C | -1.89% |
| Cc1ccc(NC(=O)Cc2nnc(SCC(=O)Nc3nncs3)n2C)cc1 | -3.09% |
| O=C(O)CCC(=O)N(Cc1ccccc1)Cc1ccccc1 | -1.7% |

| Compound | max response |
| --- | --- |
| CC(CN1CCCCC1)c1ccccc1 (centres undefined) | -3.13% |
| C#CCSc1nnc(-c2sc3ccccc3c2Cl)o1 | 46.5% (active) |
| CCOc1ccc(N(CC(=O)NCCc2ccc(F)cc2)S(=O)(=O)c2ccccc2)cc1 | 0.706% |
| O=C(CSc1cccc[n+]1[O-])c1ccc(Cl)cc1 | 16.8% (active) |
| NC(=O)c1nsc(C(=O)N(CCCN2CCOCC2)C(C(=O)NC2CCCCC2)c2ccc(Cl)cc2)c1N (centres undefined) | 0.533% |
| O=C(CN(c1ccccc1)S(=O)(=O)c1ccc(Cl)cc1)Nc1ccccc1C(=O)N1CCCC1 | -1.5% |
| COc1cc(/C=N/NC(=O)Cc2ccccc2)cc(OC)c1OC | -1.38% |
| O=C1/C(=C/c2coc3ccc(O)cc3c2=O)SC(=S)N1c1ccccc1 | -2.68% |
| Cc1nn(C(C)C(=O)N2CCOCC2)c(=O)c2nn(-c3ccccc3)c(C)c12 (centres undefined) | -8.4% |
| COc1ccc(-c2csc(Nc3ccc(O)cc3)n2)cc1 | 58.3% (active) |
| Cc1ccc(NC(=O)C(=O)NCC2CCN(C(=O)c3cccc([N+](=O)[O-])c3)CC2)cc1 | 3.94% |
| COc1ccc(NC(=O)C2CCN(S(=O)(=O)c3ccc4[nH]c(=O)oc4c3)CC2)c(OC)c1 | -1.11% |
| O=C(COc1ccc(Cl)cc1)Nc1ccc2c(c1)OCO2 | 15.8% (active) |
| CCOC(=O)Cc1csc(NC(=O)CSc2ccc(Br)cc2)n1 | -1.14% |
| Cc1ccc(S(=O)(=O)NC(=O)Nc2nc(-c3ccc(F)c(F)c3)cs2)cc1 | 19.2% (active) |
| O=C(NC(=S)Nc1cccc(-c2ccc(CO)o2)c1)c1cccs1 | 12.5% |
| Cc1ccc(NC(=O)CSc2nn3c(=O)c(C)nnc3s2)cc1Cl | 8.05% |
| O=C(CC1NCCNC1=O)Nc1cc(Cl)cc(Cl)c1 (centres undefined) | -5.54% |
| CCOc1ccc(NC(=O)COc2ccc(S(=O)(=O)N3CCCC3)cc2)cc1 | 1.08% |
| COC(=O)[C@@H]1CC(O)CN1C(=O)C12CC3CC(CC(C3)C1)C2 (some centres undefined) | -8.25% |

| Compound | max response |
| --- | --- |
| O=C(C1CC1)N1N=C(c2ccc(Br)cc2)CC1(O)C(F)(F)F (centres undefined) | -6.68% |
| COc1cccc(CC2(CO)CCN(Cc3cnc(-c4cccc(C)c4)nc3)CC2)c1 | 10.3% |
| Cc1ccc(C(=O)NC(=S)Nc2ccccc2C)cc1 | 43.9% (active) |
| Cc1cc(C)cc(NC(=O)N(C)Cc2ccccc2)c1 | 4.9% |
| c1ccc(-c2cnc(CN3CCN(c4ccccc4)CC3)o2)cc1 | 7.72% |
| S=C(NCc1cccs1)Nc1ccc(Cl)cc1 | 13.8% |
| S=c1[nH]nc(-c2cccnc2)n1/N=C/C(Cl)=C\c1ccccc1 | -2.93% |
| CC(C)c1nc2cc(C(=O)NC(C)c3cnn(C)c3)ccc2o1 (centres undefined) | 16.9% (active) |
| CCOC(=O)c1c(NC(=O)C(C)Sc2c[nH]c3ccccc23)sc2c1CCC2 (centres undefined) | -0.942% |
| CCOC(=O)/C(=C\c1ccc([N+](=O)[O-])cc1)C(=O)c1cc(C(C)=O)c(Nc2ccccc2)s1 | -4.46% |
| C=CCOc1ccccc1NC(=O)CN1C(=O)CNC1=O | 0.268% |
| CC#CC[N+](C)(C)CCCCCC | 0.922% |
| C=CCSc1nc(N)cc(=O)[nH]1 | 13.9% |
| NC(=O)Cc1ccc2c(c1)[nH]c1ccccc12 | 4.3% |
| O=C(CSC(=S)N1CCOCC1)c1cc(Br)cc(Br)c1O | -5.21% |
| CCOC(=O)N1CCN(Cc2nc3cc(NC(=O)CC)ccc3n2CC)CC1 | -2.89% |
| Cc1cccc(OCC(=O)NCC(=O)N/N=C/c2ccc(N(C)C)cc2)c1 | 1.69% |
| O=C(Cn1cnc2c(cnn2-c2ccc(F)cc2)c1=O)NCCc1ccccc1 | -1.32% |
| CCOC(=O)c1c(NC(C)=O)sc2c(O)c(Br)ccc12 | -7.21% |
